Compound activity: PubChem BioAssay, Broad Institute
Only a selection was taken, and hits are over-represented in it overall.
IDE exosite FP – displaces the probe from the exo-site of human IDE; P14735; purified IDE, FL-6b probe fluorescence polarization; stronger effect = lower value; z-score at 20 µM; hit rate 6.3% among 17,000; AID 1259349;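 active = z-score of -3 or lower, meaning strong loss of probe binding signal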;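 also: His-tagged human IDE residues 42-1019 made in E. coli with 30 nM FL-6b probe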
The depositor's hits bear a star.

SMILES	IDE exosite FP
COc1ccc2c3c(n(C)c2c1)[C@H](CO)N(Cc1cccnc1)CC31CCN(C(=O)NC(C)C)CC1	-3*
Cc1ccccc1S(=O)(=O)N1CCCCN2[C@H](CO)[C@H](c3ccc(-c4cncnc4)cc3)[C@@H]2C1	4.5
O=S(=O)(c1cccs1)N1CCCCN2[C@H](C1)[C@H](c1ccc(/C=C/c3ccccc3)cc1)[C@@H]2CO	-0.7
CC(=O)N1CCCCN2[C@@H](CO)[C@H](c3ccc(-c4ccc(C)cc4)cc3)[C@@H]2C1	-0.57
Cn1cnc(S(=O)(=O)N2CCCCN3[C@H](CO)[C@@H](c4ccc(-c5ccccc5F)cc4)[C@@H]3C2)c1	-11*
COc1cccc(-c2ccc([C@H]3[C@@H](CO)N4CCCCN(C(=O)NC(C)C)C[C@@H]34)cc2)c1	-5.8*
O=C(C[C@@H]1C[C@@H]2c3cc(NC(=O)C4CCOCC4)ccc3O[C@@H]2[C@H](CO)O1)NCCN1CCCCC1	0.57
C/C=C/c1ccc([C@H]2[C@@H](CO)N3C(=O)CN(Cc4ccc(C)cc4)C[C@H]23)cc1	3.9
O=C(Nc1ccc(F)cc1)N1CCCCN2[C@H](CO)[C@@H](c3ccc(C#Cc4ccccc4)cc3)[C@@H]2C1	3.6
CS(=O)(=O)N1CC(=O)N2[C@H](C1)[C@H](c1ccc(C#Cc3ccc(F)cc3)cc1)[C@@H]2CO	0.35
CCC(=O)N1[C@H](CO)[C@H](c2ccc(-c3cccc(F)c3)cc2)[C@@H]1CNC(C)=O	2.5
O=C(C[C@H]1CC[C@@H]2[C@H](COC[C@@H](O)CN2C(=O)c2cnccn2)O1)NCc1ccc(Cl)cc1	-1.3
Cc1ccccc1NC(=O)C[C@H]1CC[C@H]2[C@@H](COc3ccc(NC(=O)NC(C)C)cc3C(=O)N2C)O1	-1.2
CCS(=O)(=O)N1CC(=O)N2[C@H](CO)[C@@H](c3ccc(-c4ccc(F)cc4)cc3)[C@H]2C1	3.8
C/C=C/c1ccc([C@H]2[C@@H](CO)N3C(=O)CN(C(=O)Cc4cccnc4)C[C@@H]23)cc1	-1.7
O=C(C1CCC1)N1CC(=O)N2[C@@H](CO)[C@@H](c3ccc(-c4cccnc4)cc3)[C@@H]2C1	-0.57
COc1ccc(-c2ccccc2[C@H]2[C@@H](CO)N(C(=O)C3CCOCC3)[C@H]2C#N)cc1	0.083
C[C@H](CO)N1C[C@H](C)[C@@H](CN(C)C(=O)c2cc(Cl)cc(Cl)c2)OCc2ccccc2-c2ccccc2C1=O	-0.3
C/C=C/c1ccc([C@H]2[C@@H](CO)N(CCC(F)(F)F)[C@@H]2CNC(=O)C2CCC2)cc1	1.5
COc1cccc(-c2ccc([C@H]3[C@H](C#N)N(C(=O)c4ccccn4)[C@H]3CO)cc2)c1	-2.9
COCC(=O)N1CCCCN2[C@@H](CO)[C@H](c3ccc(-c4ccc(OC)cc4)cc3)[C@@H]2C1	0.91
O=C(C[C@@H]1C=C[C@@H](NC(=O)C2CCC2)[C@H](CO)O1)NC1CCCCC1	-0.13
O=C(Cc1ccccc1)N1CC(=O)N2[C@H](CO)[C@@H](c3ccc(Br)cc3)[C@H]2C1	0.34
O=C(Cc1ccccc1)N1CC(=O)N2[C@H](CO)[C@H](c3ccc(-c4cccc(F)c4)cc3)[C@@H]2C1	0.84
Cc1ccc(S(=O)(=O)Nc2ccc3c(c2)C(=O)N(C)[C@@H]2CC[C@H](CC(=O)NCCc4ccncc4)O[C@H]2CO3)cc1	-0.62
SMILES	IDE exosite FP
COCC#Cc1ccc([C@H]2[C@@H](CO)N3CCCCN(Cc4ccncc4)C[C@H]23)cc1	3.8
O=C(c1ccc(F)cc1)N1CC(=O)N2[C@H](CO)[C@H](c3ccc(-c4cccnc4)cc3)[C@H]2C1	-0.33
OC[C@H]1[C@H](c2ccc(-c3cccc(F)c3)cc2)[C@H]2CN(Cc3cncnc3)CCCCN21	0.44
O=C(Cc1ccccc1)N1CC(=O)N2[C@H](C1)[C@@H](c1ccc(-c3ccc(F)cc3)cc1)[C@@H]2CO	-2
Cc1ccccc1-c1ccc([C@H]2[C@@H](CO)N3CCCCN(C(=O)Nc4ccccc4)C[C@H]23)cc1	-8.8*
Cc1noc(C)c1NC(=O)N(C)C[C@@H]1OCc2ccccc2-c2c(n(C)c3ccccc23)C(=O)N([C@@H](C)CO)C[C@@H]1C	-2.7
CCC(=O)N1[C@@H](CO)[C@@H](c2ccc(-c3cccc(F)c3)cc2)[C@@H]1CN(C)C(C)=O	0.53
COc1cccc(C#Cc2ccc([C@H]3[C@H]4CN(C(=O)c5ccncc5)CC(=O)N4[C@H]3CO)cc2)c1	-1.6
O=C(c1cnccn1)N1CC(=O)N2[C@H](CO)[C@@H](c3ccc(C#CCc4ccccc4)cc3)[C@H]2C1	-2.4
CC(=O)N1CCCCN2[C@@H](CO)[C@@H](c3ccc(C#Cc4ccccc4F)cc3)[C@@H]2C1	-2.9
Cc1ccc(-c2ccccc2[C@H]2[C@@H](CO)N(C(=O)NC3CCCC3)[C@H]2C#N)cc1	1.3
CC(C)NC(=O)N1[C@H](CO)[C@H]2c3ccccc3N(C)C[C@H]21	3.6
O=C(NC1CCCC1)N1CCCCN2[C@@H](CO)[C@@H](c3ccc(-c4ccccc4)cc3)[C@@H]2C1	-7*
COCCNC(=O)c1cc2c(c(-c3cccc(C4=CCCCC4)c3)n1)[C@@H](CCO)N([S@](=O)C(C)(C)C)C2	2.6
COc1ccc(NC(=O)N2[C@@H]3CNC[C@H]2C3c2ccc(-c3cccc(C(=O)N(C)C)c3)cc2)cc1 (stereo partly drawn)	0.85
Cn1cnc(S(=O)(=O)N2CCCCN3[C@@H](CO)[C@@H](c4ccc(-c5cccc(F)c5)cc4)[C@@H]3C2)c1	-4.6*
CN(C)CC(=O)N1CCCCN2[C@H](C1)[C@H](c1ccc(-c3cccnc3)cc1)[C@@H]2CO	1.6
O=C(NC[C@@H]1N[C@@H](CO)[C@@H]1c1ccccc1)c1ccccc1F	0.95
COc1ccccc1-c1ccc([C@H]2[C@H]3CN(Cc4ccncc4)CCCCN3[C@H]2CO)cc1	-4.7*
CN(C)C(=O)c1cccc(-c2ccc([C@@H]3[C@@H](CO)N(C(=O)C4CCC4)[C@H]3C#N)cc2)c1	1.7
COc1ccccc1-c1ccc([C@@H]2[C@H](CO)N3CCCCN(C(=O)NC4CCCC4)C[C@@H]23)cc1	-16*
O=C(c1cccnc1)N1CC(=O)N2[C@H](C1)[C@@H](c1ccc(-c3cccnc3)cc1)[C@@H]2CO	-1.9
CC(C)(O)C#Cc1ccc([C@H]2[C@@H](CO)N3CCCCN(C(=O)c4cccnc4)C[C@H]23)cc1	2
O=C(Nc1ccccc1)N1CCCCN2[C@H](CO)[C@@H](c3ccc(C#Cc4ccccc4)cc3)[C@H]2C1	3.2
OC[C@@H]1[C@H](c2ccc(-c3ccc(F)cc3)cc2)[C@@H]2CN(CCC(F)(F)F)CCCCN12	0.33
SMILES	IDE exosite FP
CCN1[C@@H]2c3ccc(-c4ccncc4)c(=O)n3C[C@H]1[C@H](CO)[C@H]2C(=O)NCCc1cn(C)cn1	1.4
O=C(c1ccncc1)N1CC(=O)N2[C@@H](CO)[C@@H](c3ccc(-c4cccnc4)cc3)[C@@H]2C1	1.8
O=C(c1ccc2c(c1)OCO2)N1CC(=O)N2[C@H](C1)[C@H](c1ccc(C#CCC3CCCC3)cc1)[C@@H]2CO	2.4
Cn1cnc(S(=O)(=O)N2CCCCN3[C@H](CO)[C@@H](c4ccc(-c5ccccc5)cc4)[C@H]3C2)c1	1.3
O=C(NCc1cc(F)cc(F)c1)[C@@H]1[C@@H](CO)[C@@H]2Cn3c(cccc3=O)[C@H]1N2C(=O)c1cnccn1	-0.64
CCC(=O)N1[C@H](CN(CC)C(=O)c2ccc(F)cc2)[C@H](c2ccccc2)[C@@H]1CO	2.1
OC[C@H]1[C@@H](c2ccc(C#Cc3ccccc3F)cc2)[C@@H]2CN(CC3CCOCC3)CCCCN12	-2.9
COc1cccc(-c2ccc([C@@H]3[C@@H](CO)N4CCCCN(S(=O)(=O)c5cccs5)C[C@@H]34)cc2)c1	-3.2*
